In the supplement of paper PMC11732987, “Enantioselective OTUD7B fragment discovery through chemoproteomics screening and high-throughput optimisation” (Communications Chemistry, 2025):
A number with no mark means an inactive call.

Key:
Experiment in all cases: log2 ratio of Biotin-Ahx-Ub-VS probe labelling (fragment/DMSO); higher = less target engagement (more negative = stronger competition), active = hit call of the paper (q ≤ 0.05, log2 ratio ≤ -1)
Conditions in all cases: compound concentration: 200 uM; treatment time: 3 h
[1] = target: T1, ALG13 (UniProt Q9NP73)
T1 sequence (whole entry): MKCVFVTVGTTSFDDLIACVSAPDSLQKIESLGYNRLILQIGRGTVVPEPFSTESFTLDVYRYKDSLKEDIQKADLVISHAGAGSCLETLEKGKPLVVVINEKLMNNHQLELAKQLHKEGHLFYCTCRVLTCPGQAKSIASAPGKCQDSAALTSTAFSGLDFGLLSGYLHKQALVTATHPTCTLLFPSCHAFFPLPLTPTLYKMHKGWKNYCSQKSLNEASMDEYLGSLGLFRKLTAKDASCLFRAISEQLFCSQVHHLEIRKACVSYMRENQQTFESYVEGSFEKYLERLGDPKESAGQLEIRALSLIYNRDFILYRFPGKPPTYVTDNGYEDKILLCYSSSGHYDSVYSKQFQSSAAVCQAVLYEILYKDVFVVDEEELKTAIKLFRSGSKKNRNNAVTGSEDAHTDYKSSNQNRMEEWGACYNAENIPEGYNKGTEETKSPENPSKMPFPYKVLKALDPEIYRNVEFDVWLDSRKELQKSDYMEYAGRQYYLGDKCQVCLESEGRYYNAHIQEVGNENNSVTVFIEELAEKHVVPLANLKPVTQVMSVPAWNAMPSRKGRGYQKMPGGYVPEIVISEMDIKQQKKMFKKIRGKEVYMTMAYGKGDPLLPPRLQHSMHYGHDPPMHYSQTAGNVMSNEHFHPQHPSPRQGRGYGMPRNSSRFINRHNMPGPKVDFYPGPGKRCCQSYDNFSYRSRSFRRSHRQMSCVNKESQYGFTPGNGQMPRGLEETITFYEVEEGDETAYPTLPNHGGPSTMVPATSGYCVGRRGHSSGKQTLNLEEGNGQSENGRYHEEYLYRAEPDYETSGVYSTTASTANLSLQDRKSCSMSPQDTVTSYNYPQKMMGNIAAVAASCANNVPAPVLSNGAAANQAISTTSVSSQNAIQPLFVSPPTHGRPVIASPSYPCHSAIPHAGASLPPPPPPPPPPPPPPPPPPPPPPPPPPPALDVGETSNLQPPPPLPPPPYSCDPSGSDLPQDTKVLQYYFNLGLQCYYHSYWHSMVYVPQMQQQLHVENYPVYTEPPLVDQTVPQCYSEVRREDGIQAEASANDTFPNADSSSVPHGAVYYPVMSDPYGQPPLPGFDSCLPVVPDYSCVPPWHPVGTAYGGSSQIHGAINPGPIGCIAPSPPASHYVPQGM
Procedure, shortened: (§1)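 HEK293T lysate (495 µg per sample, in Tris/CHAPS/IGEPAL buffer with protease inhibitors) was exposed in triplicate for 3 h to fragment at 200 µM or to vehicle, then to Biotin-Ahx-Ub-VS at 0.5 µM final for 1 h. Labelled DUBs were enriched on NeutrAvidin, digested with LysC and trypsin, and analysed by diaPASEF LC-MS/MS. Spectronaut label-free quantities were normalised to the global median, and values are average log2 ratios of fragment over vehicle from an unpaired t-test. Only proteins with ≥2 unique peptides were used.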

[2] = target: ATXN3 (UniProt P54252)
ATXN3, sequence (P54252 whole entry): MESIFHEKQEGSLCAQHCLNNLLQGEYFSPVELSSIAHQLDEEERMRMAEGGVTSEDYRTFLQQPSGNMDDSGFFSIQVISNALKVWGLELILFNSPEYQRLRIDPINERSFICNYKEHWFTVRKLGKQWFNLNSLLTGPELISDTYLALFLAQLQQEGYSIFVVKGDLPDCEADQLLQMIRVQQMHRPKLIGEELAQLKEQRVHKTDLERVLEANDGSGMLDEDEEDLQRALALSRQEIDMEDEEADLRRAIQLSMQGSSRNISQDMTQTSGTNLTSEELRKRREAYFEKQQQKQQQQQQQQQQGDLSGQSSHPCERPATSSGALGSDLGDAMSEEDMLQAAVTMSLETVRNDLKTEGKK
Procedure, shortened: as §1

[3] = target: T2, BAP1 (UniProt Q92560)
T2 sequence (whole entry): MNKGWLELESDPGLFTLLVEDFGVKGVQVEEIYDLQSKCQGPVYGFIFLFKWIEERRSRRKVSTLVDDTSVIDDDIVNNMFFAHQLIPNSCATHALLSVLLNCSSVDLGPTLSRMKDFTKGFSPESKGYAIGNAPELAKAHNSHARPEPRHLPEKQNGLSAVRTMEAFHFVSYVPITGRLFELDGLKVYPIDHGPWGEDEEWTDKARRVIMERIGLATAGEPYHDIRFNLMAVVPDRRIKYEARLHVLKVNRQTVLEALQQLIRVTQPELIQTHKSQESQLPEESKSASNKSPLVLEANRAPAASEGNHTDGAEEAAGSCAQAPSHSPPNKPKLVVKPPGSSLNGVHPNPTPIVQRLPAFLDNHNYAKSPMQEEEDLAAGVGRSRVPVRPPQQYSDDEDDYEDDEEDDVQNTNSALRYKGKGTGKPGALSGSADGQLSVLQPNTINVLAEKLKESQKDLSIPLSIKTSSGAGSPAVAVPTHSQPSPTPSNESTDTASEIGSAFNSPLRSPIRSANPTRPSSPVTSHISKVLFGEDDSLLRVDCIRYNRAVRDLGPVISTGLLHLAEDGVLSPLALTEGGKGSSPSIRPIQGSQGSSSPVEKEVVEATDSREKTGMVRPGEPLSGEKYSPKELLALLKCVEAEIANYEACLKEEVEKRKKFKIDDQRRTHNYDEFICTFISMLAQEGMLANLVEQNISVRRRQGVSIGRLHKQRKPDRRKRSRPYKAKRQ
Procedure, shortened: as §1

[4] = target: EIF3F (UniProt O00303)
EIF3F, sequence (O00303 whole entry): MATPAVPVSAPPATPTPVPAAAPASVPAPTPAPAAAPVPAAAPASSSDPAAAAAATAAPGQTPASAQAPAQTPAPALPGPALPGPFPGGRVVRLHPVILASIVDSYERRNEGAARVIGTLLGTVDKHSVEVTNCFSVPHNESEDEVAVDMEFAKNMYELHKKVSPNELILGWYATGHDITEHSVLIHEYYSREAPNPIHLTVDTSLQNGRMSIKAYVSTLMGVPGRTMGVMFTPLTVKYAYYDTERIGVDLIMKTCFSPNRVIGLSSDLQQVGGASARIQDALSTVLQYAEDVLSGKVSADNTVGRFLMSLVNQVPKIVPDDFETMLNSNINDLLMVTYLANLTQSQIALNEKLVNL
Procedure, shortened: as §1

[5] = target: EIF3H (UniProt O15372)
EIF3H, sequence (O15372 whole entry): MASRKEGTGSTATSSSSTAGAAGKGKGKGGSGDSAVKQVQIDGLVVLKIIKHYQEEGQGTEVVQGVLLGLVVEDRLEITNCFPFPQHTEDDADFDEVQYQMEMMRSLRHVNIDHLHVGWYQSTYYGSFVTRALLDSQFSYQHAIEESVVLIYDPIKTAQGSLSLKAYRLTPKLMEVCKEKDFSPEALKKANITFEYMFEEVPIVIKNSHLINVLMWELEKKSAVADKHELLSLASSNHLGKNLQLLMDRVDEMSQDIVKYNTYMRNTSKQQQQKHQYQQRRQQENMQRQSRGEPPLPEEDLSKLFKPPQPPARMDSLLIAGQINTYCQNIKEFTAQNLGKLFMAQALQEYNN
Procedure, shortened: as §1

[6] = target: T3, FAM105A (UniProt Q9NUU6)
T3 sequence (whole entry): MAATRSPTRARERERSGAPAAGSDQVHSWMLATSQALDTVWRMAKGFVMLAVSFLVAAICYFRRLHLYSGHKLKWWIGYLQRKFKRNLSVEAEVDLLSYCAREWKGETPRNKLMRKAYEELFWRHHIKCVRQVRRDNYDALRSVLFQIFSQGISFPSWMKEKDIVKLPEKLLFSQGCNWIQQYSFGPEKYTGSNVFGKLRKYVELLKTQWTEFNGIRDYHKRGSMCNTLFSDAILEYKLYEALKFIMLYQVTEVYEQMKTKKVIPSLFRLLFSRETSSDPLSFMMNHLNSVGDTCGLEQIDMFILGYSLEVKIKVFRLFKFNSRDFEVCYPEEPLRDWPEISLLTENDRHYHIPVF
Procedure, shortened: as §1

[7] = target: OTUB1 (UniProt Q96FW1)
OTUB1, sequence (Q96FW1 whole entry): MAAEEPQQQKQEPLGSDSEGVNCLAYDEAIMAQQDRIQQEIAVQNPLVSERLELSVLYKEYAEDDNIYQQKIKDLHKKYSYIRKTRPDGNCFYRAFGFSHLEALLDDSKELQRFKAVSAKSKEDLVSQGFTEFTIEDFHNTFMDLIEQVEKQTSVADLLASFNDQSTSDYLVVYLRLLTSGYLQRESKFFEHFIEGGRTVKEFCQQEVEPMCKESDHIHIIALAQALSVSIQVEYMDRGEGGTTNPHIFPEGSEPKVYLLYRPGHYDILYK
Procedure, shortened: as §1

[8] = target: T4, OTUD4 (UniProt Q01804)
T4 sequence (whole entry): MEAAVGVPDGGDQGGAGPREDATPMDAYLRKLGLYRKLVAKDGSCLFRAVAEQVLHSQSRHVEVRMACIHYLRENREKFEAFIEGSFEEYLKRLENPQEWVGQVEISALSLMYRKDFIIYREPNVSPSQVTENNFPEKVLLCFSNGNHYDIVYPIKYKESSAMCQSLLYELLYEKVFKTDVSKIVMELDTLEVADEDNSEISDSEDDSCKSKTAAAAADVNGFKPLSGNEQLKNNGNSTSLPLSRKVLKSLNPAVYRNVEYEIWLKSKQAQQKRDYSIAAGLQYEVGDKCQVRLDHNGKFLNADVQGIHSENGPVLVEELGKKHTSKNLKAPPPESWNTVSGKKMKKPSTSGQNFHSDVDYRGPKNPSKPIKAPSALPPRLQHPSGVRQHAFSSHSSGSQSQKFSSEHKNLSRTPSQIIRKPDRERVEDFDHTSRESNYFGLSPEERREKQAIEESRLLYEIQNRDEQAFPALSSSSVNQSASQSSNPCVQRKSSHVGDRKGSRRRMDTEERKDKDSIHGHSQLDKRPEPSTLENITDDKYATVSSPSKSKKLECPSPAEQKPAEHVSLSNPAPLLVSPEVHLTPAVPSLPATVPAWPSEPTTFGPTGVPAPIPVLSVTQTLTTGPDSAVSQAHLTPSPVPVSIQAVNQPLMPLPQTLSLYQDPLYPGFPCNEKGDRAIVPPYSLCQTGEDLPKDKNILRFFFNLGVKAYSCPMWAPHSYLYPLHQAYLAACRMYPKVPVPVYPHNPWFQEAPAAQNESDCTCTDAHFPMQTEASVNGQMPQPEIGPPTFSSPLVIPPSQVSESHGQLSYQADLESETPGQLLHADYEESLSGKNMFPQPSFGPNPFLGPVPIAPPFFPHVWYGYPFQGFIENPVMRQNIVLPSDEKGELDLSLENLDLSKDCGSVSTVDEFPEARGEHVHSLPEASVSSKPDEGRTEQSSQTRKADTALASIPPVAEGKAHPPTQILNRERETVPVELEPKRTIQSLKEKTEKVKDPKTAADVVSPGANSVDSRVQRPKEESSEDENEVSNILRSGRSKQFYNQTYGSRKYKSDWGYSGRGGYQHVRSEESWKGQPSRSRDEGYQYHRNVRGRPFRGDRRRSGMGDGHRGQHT
Procedure, shortened: as §1

[9] = target: T5, OTUD5 (UniProt Q96G74)
T5 sequence (whole entry): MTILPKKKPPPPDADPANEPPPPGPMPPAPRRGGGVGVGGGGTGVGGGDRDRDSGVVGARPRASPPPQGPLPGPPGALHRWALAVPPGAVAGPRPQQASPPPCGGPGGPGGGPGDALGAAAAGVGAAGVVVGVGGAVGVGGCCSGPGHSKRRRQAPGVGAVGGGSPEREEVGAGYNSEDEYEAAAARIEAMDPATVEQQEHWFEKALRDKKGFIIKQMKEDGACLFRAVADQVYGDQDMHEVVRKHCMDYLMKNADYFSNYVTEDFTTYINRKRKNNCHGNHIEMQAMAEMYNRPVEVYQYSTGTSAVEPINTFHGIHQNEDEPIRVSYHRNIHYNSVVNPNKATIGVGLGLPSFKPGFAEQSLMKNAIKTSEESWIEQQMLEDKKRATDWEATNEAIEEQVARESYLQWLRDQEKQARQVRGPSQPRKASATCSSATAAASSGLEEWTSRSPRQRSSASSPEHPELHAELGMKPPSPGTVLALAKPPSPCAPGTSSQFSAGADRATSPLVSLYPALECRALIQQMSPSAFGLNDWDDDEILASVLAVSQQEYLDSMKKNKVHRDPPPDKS
Procedure, shortened: as §1

CN(C)C(=O)c1ccc(NC(=O)CCl)cc1 was tested, and the “log2 ratio of Biotin-Ahx-Ub-VS probe labelling” value (“log2 ratio” for short) [1] was -0.115, the “log2 ratio” value [2] was -0.241 and the “log2 ratio” value [3] was -3.59 (active). For the same molecule, the “log2 ratio” value [4] was 0.168, the “log2 ratio” value [5] was 0.142 and the “log2 ratio” value [6] was 0.105. For the same molecule, the “log2 ratio” value [7] was 0.31, the “log2 ratio” value [8] was -0.109 and the “log2 ratio” value [9] was -0.508.
